Activity calls are given as the source filed them. The calls were made as follows: active = hit-call score of the fitted dose curve at least 0.9, where 1 is the maximum; inactive = score below 0.9.
target: human MSK1 (RPS6KA5) AGC Kinase, RPS6KA5 (gene 9252) (UniProt O75582); test: ERF_FR_ENZ_hMSK1: Eurofins (ERF) Enzymatic Radiometric [Km ATP] KinaseProfiler LeadHunter Assay for human MSK1 (RPS6KA5) AGC Kinase
Description: ERF_FR_ENZ_hMSK1 is a biochemical, single-readout assay that uses extracted gene-proteins in a cell-free assay. Measurements were taken 0.16 hour after chemical dosing in a 96-well plate. See MSK1 Human AGC Kinase Enzymatic Radiometric Assay [Km ATP], Cerep.ERF_FR_ENZ_hMSK1 is an assay component calculated from the ERF_FR_ENZ_hMSK1 assay. It is designed to measure enzyme activity using a type of enzyme reporter as detected by scintillation counting with radiometry technology.Data from the assay component ERF_FR_ENZ_hMSK1 was analyzed at the assay endpoint, ERF_FR_ENZ_hMSK1, in the positive analysis fitting direction relative to DMSO as the negative control and baseline of activity. Using a type of enzyme reporter, loss-of-signal activity can be used to understand changes in enzymatic activity as they relate to gene MSK1. To generalize the intended target to other relatable targets, this assay endpoint is annotated to the kinase intended target family, where the subfamily is serine/threonine kinase.
MSK1 (h) is incubated with 8 mM MOPS pH 7.0, 0.2 mM EDTA, 30 uM […], 10 mM MgAcetate and [g- 33P]-ATP (specific activity and concentration as required). The reaction is initiated by the addition of the Mg/ATP mix. After incubation for 40 minutes at room temperature, the reaction is stopped by the addition of phosphoric acid to a concentration of 0.5%. […]

human MSK1 (RPS6KA5) AGC Kinase, RPS6KA5 (gene 9252), sequence (O75582 whole entry, looked up): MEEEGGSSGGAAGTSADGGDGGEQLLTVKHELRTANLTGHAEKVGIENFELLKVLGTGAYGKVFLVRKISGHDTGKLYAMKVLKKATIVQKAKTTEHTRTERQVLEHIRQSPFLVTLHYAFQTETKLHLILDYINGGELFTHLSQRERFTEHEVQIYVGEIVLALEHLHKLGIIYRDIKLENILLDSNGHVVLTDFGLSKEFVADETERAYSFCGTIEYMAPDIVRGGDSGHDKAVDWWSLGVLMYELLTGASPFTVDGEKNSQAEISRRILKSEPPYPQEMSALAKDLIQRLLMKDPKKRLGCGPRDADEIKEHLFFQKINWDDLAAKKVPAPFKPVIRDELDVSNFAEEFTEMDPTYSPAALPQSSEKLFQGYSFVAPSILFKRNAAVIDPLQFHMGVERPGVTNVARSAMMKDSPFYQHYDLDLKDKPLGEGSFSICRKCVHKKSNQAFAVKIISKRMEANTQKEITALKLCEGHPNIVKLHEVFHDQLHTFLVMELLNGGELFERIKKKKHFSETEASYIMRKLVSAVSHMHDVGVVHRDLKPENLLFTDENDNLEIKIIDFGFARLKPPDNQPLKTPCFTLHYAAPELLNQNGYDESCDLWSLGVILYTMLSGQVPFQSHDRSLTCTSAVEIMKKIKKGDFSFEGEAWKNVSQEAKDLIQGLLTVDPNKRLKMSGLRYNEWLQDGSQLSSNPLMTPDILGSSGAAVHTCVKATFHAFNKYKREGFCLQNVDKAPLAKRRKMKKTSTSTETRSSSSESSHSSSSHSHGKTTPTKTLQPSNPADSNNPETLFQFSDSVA

SMILES | AC50
COc1cc(CCC(=O)CC(=O)CCc2ccc(O)c(OC)c2)ccc1O | 2.12 µM (active)
O=C(/C=C/c1ccc(O)cc1)CC(=O)/C=C/c1ccc(O)cc1 | 5 µM (active)
